{"source": "PubChem BioAssay AID449762", "about": "(Southern Research Specialized Biocontainment Screening …, 2010)", "note": "The whole screen tested about 330,000 compounds, of which about 1,900 (0.58%) were called active. Inconclusive results (about 4%) are left out. Not all results are given here. Results with a measured potency or affinity are listed apart. Values without a mark were called inactive. Rule as the data show it: inconclusive = inhibition above about 70% without an active follow-up result; inactive = below that."}
{"assay": "M. tuberculosis growth inhibition, HTS (AID 449762);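 also: bacterial growth assessed after seven days of incubation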", "details": "M. tuberculosis H37Rv growth inhibition, 7H9 media; at 25 µM; stronger effect = higher value", "units": {"inhibition": "%"}}
{"smiles": "COc1cccc(/C=N/NC(=O)c2cccc([N+](=O)[O-])c2)c1OS(=O)(=O)c1ccccc1", "inhibition": -10.3}
{"smiles": "Cc1cc(Nc2cc(N3CCN(C)CC3)nc(Sc3ccc(NC(=O)C4CC4)cc3)n2)n[nH]1", "inhibition": 3.52}
{"smiles": "Cc1nc(-c2ccc(NC(=O)C3CC3)cc2)cs1", "inhibition": 37.4}
{"smiles": "COc1cccc(NC(=O)Cn2c(=O)n(-c3ccccc3)c(=O)c3oc4ccccc4c32)c1", "inhibition": -3.21}
{"smiles": "Cc1ccc2c(c1)c1c(n2C)C(C(N)=O)CCC1", "note": "(configuration not stated)", "inhibition": -14.2}
{"smiles": "c1ccc(Cn2c(CNc3nc4ccccc4n3CCN3CCOCC3)nc3ccccc32)cc1", "inhibition": 10.7}
{"smiles": "Cn1c(CNc2nc3ccccc3n2CCN2CCCCC2)nc2ccccc21", "inhibition": 1.84}
{"smiles": "Cc1ccc(C(=O)N/C(=C/c2cccs2)C(=O)NCCCn2ccnc2)cc1", "inhibition": -0.44}
{"smiles": "O=C(NCCCSc1ccccc1)c1cccnc1", "inhibition": 2.65}
{"smiles": "NC(=O)N/N=C/c1ccc2cccc(OCc3ccccc3)c2n1", "inhibition": 12.6}
{"smiles": "O=C(Cc1ccccc1)N/N=C/c1ccccn1", "inhibition": -3.52}
{"smiles": "CC(N)(C(=O)O)c1cccc(OCc2cccc(Cl)c2)c1", "note": "(configuration not stated)", "inhibition": -9.95}
{"smiles": "CN(C(=O)CSc1nccc(=O)[nH]1)C1CCCCC1", "inhibition": -5.2}
{"smiles": "CCCn1c(Nc2ccccc2C)nc2ccccc21", "inhibition": -13.5}
{"smiles": "CCCn1c(Nc2ccccc2)nc2ccccc21", "inhibition": 3.3}
{"smiles": "CCN1CCN(Cc2cc(Br)ccc2O)CC1", "inhibition": -0.17}
{"smiles": "CC(C)CCC(C)NC(=O)CN1C(=O)NC(C)(c2ccc3ccccc3c2)C1=O", "note": "(configuration not stated)", "inhibition": -6.81}
{"smiles": "COc1ccc(C(=O)OCC(=O)NC2CC2)cc1F", "inhibition": 2.71}
{"smiles": "CCNC(=S)NCc1ccco1", "inhibition": 8.6}
{"smiles": "NNC(=S)NCc1ccco1", "inhibition": -5.28}
{"smiles": "CC[C@@H]1CN(C)[C@H]2Cc3c([nH]c4ccccc34)C(=O)C[C@@H]1[C@@H]2C(=O)OC", "inhibition": -5.83}
{"smiles": "COc1ccc(C2CC(c3ccc(Cl)cc3)n3nc(N)nc3N2)cc1", "note": "(configuration not stated)", "inhibition": 1.53}
{"smiles": "CCCc1nn2c(=O)c(C(c3cccc(Cl)c3)c3c(O)nc4sc(CCC)nn4c3=O)c(O)nc2s1", "inhibition": -6.75}
{"smiles": "COc1ccc(NC(=O)CCc2nnc3ccc(N4CCC(C)CC4)nn23)cc1", "inhibition": -0.59}
{"smiles": "CCOc1ccc(NC(=O)CCc2nnc3ccc(N4CCN(C)CC4)nn23)cc1", "inhibition": 1.67}
{"smiles": "O=C1CCCc2c1nc(-c1ccc([N+](=O)[O-])cc1)n2O", "inhibition": 0.46}
{"smiles": "CC(C)CNC(=O)/C(C#N)=C1\\N=C(NC(=O)c2ccco2)c2ccccc21", "inhibition": 12.4}
{"smiles": "Cc1cc(OC(F)F)ccc1NC(=O)Nc1ccc([N+](=O)[O-])cc1", "inhibition": 17.3}
{"smiles": "O=C(Nc1ccc(OC(F)F)c(Cl)c1)Nc1ccc2c(c1)OCO2", "inhibition": 5.38}
{"smiles": "Cc1ncc([N+](=O)[O-])n1CC(=O)NC1CCCCCC1", "inhibition": 0.9}
{"smiles": "O=C(Cc1ccc([N+](=O)[O-])cc1)OCc1c(F)cccc1Cl", "inhibition": 7.51}
{"smiles": "CC(C)N(Cc1ccccc1)CC(O)COc1ccc(S(=O)(=O)N2CCOCC2)cc1Cl", "note": "(configuration not stated)", "inhibition": 1.09}
{"smiles": "O=c1cc(-c2ccccc2O)nc(-c2ccccc2)[nH]1", "inhibition": 15.5}
{"smiles": "Cc1nn(-c2ccc(F)cc2)c(Cl)c1/C=C(\\CC(=O)O)c1nc2ccccc2s1", "inhibition": -5.29}
{"smiles": "Cc1cc(C)c(C(=O)COC(=O)[C@H](C)Nc2ccc(C(F)(F)F)cc2[N+](=O)[O-])c(C)c1", "inhibition": -3.25}
{"smiles": "COc1ccc(C(=O)COC(=O)[C@H](C)Nc2ccc(C(F)(F)F)cc2[N+](=O)[O-])c(OC)c1", "inhibition": 11.7}
{"smiles": "Cc1cccc(NC(=O)CSc2cc(C)c(C#N)c3nc4ccccc4n23)c1", "inhibition": -1.23}
{"smiles": "CCOC(=O)CSc1cc(C)c(C#N)c2nc3ccccc3n12", "inhibition": 9.77}
{"smiles": "COC(=O)C1=CO[C@@H](O[C@@H]2O[C@H](CO)[C@@H](O)[C@H](O)[C@H]2O)C2C1CC(O)O[C@H]2C", "note": "(some centres not stated)", "inhibition": -0.01}
{"smiles": "COc1ccccc1-c1nnn(C/C(N)=N/O)n1", "inhibition": -5.65}
{"smiles": "Cc1cc(C)c(NC(=O)CSc2nccn2C)c(C)c1", "inhibition": 5.06}
{"smiles": "COc1ccc(CNC(=O)c2sc3nc4c(c(C(F)(F)F)c3c2N)CCC4)cc1OC", "inhibition": 38.5}
{"smiles": "COc1ccc(CNC(=O)c2sc3nc4c(c(C(F)(F)F)c3c2N)CCC4)cc1", "inhibition": 0.35}
{"smiles": "CC(=O)NCCNC(=O)C1CCC(CNc2nc(=S)[nH]c3ccccc23)CC1", "note": "(configuration not stated)", "inhibition": -6.34}
{"smiles": "CC(C)(C)c1ccc(OCCNC(=O)c2ncn[nH]2)cc1", "inhibition": 31.8}
{"smiles": "CCOc1cccc(C=NCCc2ccc(OC)c(OC)c2)c1O", "inhibition": -1.63}
{"smiles": "CCCCNC(=S)N/N=C/c1ccccc1F", "inhibition": 31.4}
{"smiles": "COc1cccc(C=Nc2cc(C)cc(C)c2)c1O", "inhibition": 4.13}
{"smiles": "CCOc1cccc(/C=N/NC(=S)Nc2ccccc2[N+](=O)[O-])c1O", "inhibition": 0.56}
{"smiles": "Cc1ccc([C@@H]2CC=C(C(=O)O)[C@H](c3ccc(F)cc3)N2S(=O)(=O)c2ccc(C)cc2)cc1", "inhibition": 7.16}
{"smiles": "O=C(O)C(c1ccccc1)N1CCCC1", "note": "(configuration not stated)", "inhibition": -1.43}
{"smiles": "Nc1ccccc1Sc1ccccc1[N+](=O)[O-]", "inhibition": -1.08}
{"smiles": "Nc1ccccc1SC(C[N+](=O)[O-])c1ccccc1", "note": "(configuration not stated)", "inhibition": 10.3}
{"smiles": "Cc1ccc(NC(=O)Cn2c3ccc(F)cc3c3nc4n(c(=O)c32)CCS4)cc1F", "inhibition": 6.34}
{"smiles": "CC(C)(C)c1csc(NC(=O)c2ccncc2)n1", "inhibition": 6.43}
{"smiles": "CC(C)(C)c1csc(NC(=O)c2ccccc2O)n1", "inhibition": 3.48}
{"smiles": "O=C(CN1CCN(c2cccc(Cl)c2)CC1)NC1CCCc2ccccc21", "note": "(configuration not stated)", "inhibition": 11.3}
{"smiles": "O=C(CN1CCN(c2ccccc2Cl)CC1)NC1CCCc2ccccc21", "note": "(configuration not stated)", "inhibition": 7.47}
{"smiles": "CN(CCNC(=O)C1CCCN(c2ncnc3c2nc2n3CCCCC2)C1)Cc1ccccc1", "note": "(configuration not stated)", "inhibition": -0.58}
{"smiles": "CC1CCCN(C(=O)CN2C(=O)NC(C)(c3ccc4ccccc4c3)C2=O)C1", "note": "(configuration not stated)", "inhibition": 3.55}
{"smiles": "C[C@H](CO)N1C[C@H](C)[C@@H](CN(C)Cc2ccc(-c3ccccc3)cc2)Oc2c(NS(=O)(=O)c3ccc(F)cc3)cccc2C1=O", "inhibition": -1.65}
{"smiles": "C[C@]12CC[C@H](O)CC1=CC(=O)C1C2CC[C@]2(C)C(=O)CCC12", "note": "(some centres not stated)", "inhibition": -1.13}
{"smiles": "C[C@]12CC[C@@H](O)CC1=CC(=O)C1C2CC[C@]2(C)C(=O)CCC12", "note": "(some centres not stated)", "inhibition": 3.17}
{"smiles": "NCCCn1cnc2ccccc21", "inhibition": 9.6}
{"smiles": "Cc1nonc1OC(C)CNc1ccc([N+](=O)[O-])cc1", "note": "(configuration not stated)", "inhibition": 8.67}
{"smiles": "CN1CCN(c2nc(-c3ccco3)cc(C(F)(F)F)n2)CC1", "inhibition": 7.69}
{"smiles": "O=[N+]([O-])c1cnn(-c2nc(-c3ccco3)cc(C(F)(F)F)n2)c1", "inhibition": -2.2}
{"smiles": "CCn1ncc(/C=N/O)c1C", "inhibition": -7.24}
{"smiles": "CCOC(=O)C1(CCOc2ccccc2)CCN(Cc2cccc(OC)c2)CC1", "inhibition": 8.09}
{"smiles": "CCOC(=O)C1(CCOc2ccccc2)CCN(Cc2cccc(O)c2)CC1", "inhibition": 3.57}
{"smiles": "Cc1ccc(OCC(=O)N(C)CC(=O)Nc2ccc(F)c(F)c2F)cc1", "inhibition": 4.12}
{"smiles": "Cc1ccc(S(=O)(=O)N2CCN(C3CC4CCC3C4)CC2)cc1", "note": "(configuration not stated)", "inhibition": -2.36}
{"smiles": "O=C(CCNS(=O)(=O)c1ccccc1)N1CCN(C(c2ccccc2)c2ccccc2)CC1", "inhibition": 4.06}
{"smiles": "CCOc1ccc(-c2cc(CCCC(=O)NCCCOC)no2)cc1", "inhibition": -1.18}
{"smiles": "CCOc1ccc(-c2cc(CCCC(=O)NCCc3ccccc3)no2)cc1", "inhibition": -2.4}
{"smiles": "CCn1c2c(c3cc(OCC(C)C)ccc31)CCCC2=O", "inhibition": -1.76}
{"smiles": "COc1ccc(NC(=O)CS(=O)(=O)c2cn(CC(=O)N3CCOCC3)c3ccccc23)cc1OC", "inhibition": -16}
{"smiles": "Cc1ccc(SC2=C(Sc3ccc(C)cc3)C(=O)c3ccccc3C2=O)cc1", "inhibition": -5.39}
{"smiles": "O=S1(=O)N=C(SCCO)c2ccccc21", "inhibition": 8.5}
{"smiles": "COc1cc(C(=O)OCC(=O)Nc2ccccc2C(=O)NC2CC2)c([N+](=O)[O-])cc1OC", "inhibition": -0.465}
{"smiles": "COc1cccc(C2C(C#N)=C(N)OC(C(C)(C)C)=C2C#N)c1", "note": "(configuration not stated)", "inhibition": -2.5}
{"smiles": "COC(=O)c1c(NC(=S)Nc2ccc(C(=O)N3CCOCC3)cc2)sc2c1CCC2", "inhibition": -7.13}
{"smiles": "CN(C)CCNC(=O)c1ccc2c(=O)n(Cc3ccc(Cl)cc3)c(=S)[nH]c2c1", "inhibition": 2.11}
{"smiles": "O=C(NCCN1CCCC1)c1ccc(Cn2c(=S)[nH]c3ccc(Br)cc3c2=O)cc1", "inhibition": 64.3}
{"smiles": "C/C(=N/NC(=O)c1cc(C)[nH]n1)c1ccncc1", "inhibition": 0.52}
{"smiles": "CC1CCN(C(=O)C2CCCCN2S(=O)(=O)c2cccc([N+](=O)[O-])c2)CC1", "note": "(configuration not stated)", "inhibition": 0.51}
{"smiles": "COC(=O)c1[nH]c2ccccc2c1NC(=O)C(C)N1CCN(C(=O)c2ccco2)CC1", "note": "(configuration not stated)", "inhibition": -9.02}
{"smiles": "CCOC(=O)c1sc(NC(=O)c2cc(-c3ccc(C)cc3)nc3ccccc23)c(C#N)c1C", "inhibition": 1.87}
{"smiles": "COc1cccc(NS(=O)(=O)c2c(C)n(C)c(=O)n(C)c2=O)c1", "inhibition": -4.03}
{"smiles": "Cc1ccc(C)c(N2CCN(S(=O)(=O)c3ccc(-c4cc(C)no4)s3)CC2)c1", "inhibition": 6.24}
{"smiles": "Cc1nn(-c2ccc([N+](=O)[O-])cc2)c2c1C(c1ccc(OC(F)F)cc1)N1C(=N2)C(=O)Nc2ccccc21", "note": "(configuration not stated)", "inhibition": 65.4}
{"smiles": "Cc1nn(-c2ccc([N+](=O)[O-])cc2)c2c1C(c1cccc(Br)c1)N1C(=N2)C(=O)Nc2ccccc21", "note": "(configuration not stated)", "inhibition": 15.9}
